In all, about 69,000 compounds went through this assay and about 8,600 (12%) showed an effect of 50% or more. For the sample, strong results were picked, then their nearest neighbours and some compounds at random.

The assay relates to Plasmodium berghei. The experiment in a line: Screen against P. berghei liver stage (PbLuc), transformed with Luciferase, at 10uM. It is filed as functional, HepG2. The conditions noted are these: tested at 10 uM.
For `CCc1cnc(N2CC[C@H]3[C@H]2CC(=O)N3c2cccnc2)nc1`, the INHIBITION was -34.7%.
Then `COc1cccc(OC)c1CC(=O)NC(C#N)c1ccsc1` (stereo unspecified), with 0.0944%.
In the case of `CCOCc1cnc2n1CCN(C(=O)Cc1ccccn1)C2C` (stereo unspecified), the INHIBITION was 37.8%.
Then `CCc1ccc(S(=O)(=O)Nc2cc(C(=O)O)ccc2F)s1`, with 13.85%; and `Cc1noc(-c2cnc(NC3CC3)nc2-c2ccco2)c1C`, with 7.9%.
The figure for `NC(=O)N1CCC(NCc2cc(Br)ccc2Cl)CC1` is 34.7%.
Turning to `COc1cc(NCCCSc2nnc(C)s2)ncn1`, the INHIBITION turned out to be 42.1%.
The figure for `CCc1cc(N(C)CCCO)n2nccc2n1` is 19.4%.
Then `COCCN1CCn2cc(CN(C)Cc3ccco3)nc2C1`, with 73%.
Regarding `CCn1ccc(NC(=O)CCc2c(C)nn(C)c2C)n1`, the INHIBITION turned out to be 38.7%.
For the molecule `COC(=O)c1sc(C(F)(F)F)cc1OC`, the INHIBITION was determined as 43.2%.
Turning to `O=C1N(Cc2ccc(Cl)cc2)CCC12CCCNC2` (stereo unspecified), the INHIBITION was found to be 3.81%.
Then `CCn1c(Cn2cncn2)nnc1C1CCN(CCN)CC1`, with 43.8%.
Then `CCN1CC2(CNCCN(C(=O)Nc3ccccc3)C2)CC1=O` (stereo unspecified), with -80%; and `Cn1cc(S(=O)(=O)NCC(C)(O)c2ccsc2)cn1` (stereo unspecified), with 16.3%; and `COc1ccc(OC)c(CN2CCN(Cc3cscn3)CC2)c1`, with 1.06%.
Then `CCn1cc(NC(=O)NCc2ccc3c(c2)OCCO3)cn1`, with 33%; and `COc1ccc(CN2CCC[C@@H]3CN(C(=O)c4ccco4)C[C@@H]32)cc1`, with 29%.
As to `CCn1ccnc1CN1CCN(CC(=O)NC(C2CC2)C2CC2)CC1`, the INHIBITION amounted to 51.85%.
`CC(=O)N(C)Cc1ncn2c1CN(C(=O)CC1CC1)CCC2`: the INHIBITION was determined as -31.2%.
Then `Cn1c(C(=O)N2CC[C@@]3(O)CCCC[C@H]3C2)cc2ccccc21`, with -9.51%; and `CC(O)c1cn(CC2CCN(C(=O)CN(C)C(C)C)CC2)nn1` (stereo unspecified), with 8.51%; and `O=C1CC[C@H]2[C@H](CCN2C(=O)C2CCOCC2)N1Cc1ccncc1`, with 7.11%.
In the case of `CC(C)n1ccnc1CN1CCOC(C)(C(=O)N2CCOCC2)C1` (stereo unspecified), the INHIBITION was found to be 38.2%.
Then `Cc1cccc(OC2CCN(C(=O)NCc3cc[nH]n3)CC2)c1C`, with 88.4%.
Turning to `COc1cccc(CNC(=O)CCC2=Nc3ccccc3S(=O)(=O)N2)c1`, the INHIBITION was 57%.
The figure for `O=S(=O)(c1cc(F)ccc1F)n1cc(Cl)cn1` is 48.8%; for `CCNC(=O)c1cc2n(n1)CCCO2` it is 9.41%.
Then `CNS(=O)(=O)CC(=O)NCc1cc2c(s1)CCCCC2`, with 28.9%; and `NC(=O)[C@@H]1Cc2ccccc2CN1S(=O)(=O)N1CCCCC1`, with 51%; and `CC(c1ccco1)N(C)Cc1nc2c(cnn2C)c(=O)[nH]1` (stereo unspecified), with 66.8%.
Then `CCn1nc(C)c(NC(=O)CN2CC[C@@H](F)C2)c1C`, with 24.5%.
In the case of `O=C1NCCN2CCN(C(=O)Nc3ccc(-c4ccccc4)cc3)CC12` (stereo unspecified), the INHIBITION turned out to be 18.6%.
Then `CCc1ncc2c(n1)CN(CC(=O)Nc1ccc(Cl)cn1)CC2`, with 67.2%; and `Cc1nc(C)n(CC2CCCN(Cc3cccc(C(N)=O)c3)C2)n1` (stereo unspecified), with -43.5%; and `Cc1ccsc1CN(Cc1nc2c(cnn2C)c(=O)[nH]1)C(C)C`, with 31.533%.
The figure for `Cc1cc2c(=O)n3c(nc2s1)CCN(C(=O)c1ccnn1C(C)C)CC3` is 11.1%; for `COc1ccccc1CNC(=O)CN(C)C(C)c1ccon1` (stereo unspecified) it is -13.6%.
The figure for `CSCC(=O)N1CCCN(c2ccccc2C)CC1` is 84.5%.
For `Cc1cnn(C2CN(Cc3nc4cc(Cl)ccc4n3C)C2)c1`, the INHIBITION is listed as -10.6%.
The figure for `Cc1noc(-c2ccc(N3CCCC(C(=O)O)C3)nc2)n1` (stereo unspecified) is -19.2%; for `C1CC(CN2C[C@@H]3CC[C@H]2CN(Cc2nnc(C4CC4)o2)C3)C1` it is 27.5%; for `OCC1CCCN1c1cc(NCCNc2ccccn2)ncn1` (stereo unspecified) it is 7.12%.
The figure for `CCS(=O)(=O)CCN1CCC(N(C)Cc2noc(C(C)C)n2)C1` (stereo unspecified) is 21.2%.
For `CNC(=O)N1Cc2cc(F)ccc2C2(CCN(C)CC2)C1`, the INHIBITION is recorded as 21.6%.
As to `CC(=O)NCC(=O)N1CCN(CC2CC2)c2ncccc2C1`, the INHIBITION is reported as 27.9%.
Then `Cc1ccc(S(=O)(=O)NC[C@H]2OC[C@@H](NCc3ccncc3)[C@@H]2O)cc1`, with 53.2%; and `Cc1noc(NC(=O)c2ccc(OC(F)(F)F)cc2)n1`, with 87.6%.
As to `Cn1cc(C(=O)N2CC[C@@H]3[C@@H]2CCN3Cc2cccc(C#N)c2)cn1`, the INHIBITION is 41.6%.
The figure for `Cc1cc(C(F)(F)F)nc(CNC(=O)CCn2cccn2)n1` is 58.1%; for `Cn1cc(CCNC(=O)NCc2nnc3n2CCC3)cn1` it is 59.7%.
The figure for `COCC(=O)N(C)Cc1ccc(Cl)c(Cl)c1` is -11.1%; for `CCN1C(=O)CCC12CCN(S(=O)(=O)c1ccccc1)CC2` it is -2.35%.
As for `Cc1ccc(C(=O)NS(=O)(=O)Cc2ccc(F)cc2)cc1S(C)(=O)=O`, the INHIBITION worked out at 41.6%.
The figure for `COc1ccnc(NC2CCN(CC(=O)Nc3ccccc3)CC2)n1` is 60.8%; for `Cc1cccc(N2CC[C@H]3CO[C@H](CN(C)Cc4ccco4)[C@H]3C2)n1` it is 46.4%.
